Data as given in PubChem BioAssay (NCATS).
Records with an inconclusive call do not appear. A call without a number means that no potency is given here. The source made the active and inactive calls. The call rests on the fitted dose curve; in most records, active means well fitted inhibition curve with a large enough effect; inconclusive means small, poorly fitted or top-dose-only effect; inactive means flat fitted curve, though single readings scatter.

Key:
Experiment in all cases: qHTS profiling for inhibitors of Plasmodium falciparum proliferation (AID 504749); further: nearly all actives have a fitted effect of over 60% in size
Conditions in all cases: P. falciparum in erythrocytes, SYBR Green DNA, 72 h; series mostly up to 28.7 µM
[1] = system: CP262
In short: (§1)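 Quantitative HTS: compounds pinned into medium, infected erythrocytes added (0.3% parasitemia, 2.5% hematocrit), 72 h culture at 37 C under 5% CO2. Saponin/Triton lysis with SYBR Green I, overnight RT, then fluorescence read.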

[2] = system: CP265
In short: as §1

[3] = system: CP268
In short: as §1

[4] = system: CP269
In short: as §1

[5] = system: CP286
In short: as §1

[6] = system: CP291
In short: as §1

[7] = system: CP297
In short: as §1

[8] = system: CP305
In short: as §1

[9] = system: CP315
In short: as §1

[10] = system: CP266
In short: as §1
Potency means the concentration at half of the fitted maximal effect.

Row | Compound | Potency [1] | Potency [2] | Potency [3] | Potency [4] | Potency [5] | Potency [6] | Potency [7] | Potency [8] | Potency [9] | Potency [10]
1 | O=c1cc(O)c(Cl)c[nH]1 | inactive | inactive | inactive | inactive | inactive | inactive | inactive | inactive | inactive | 
2 | CCOC(=O)[C@H](CCc1ccccc1)N[C@H]1CS[C@H](c2cccs2)CN(CC(=O)O)C1=O | inactive | inactive | inactive | inactive | inactive | inactive | inactive | inactive | inactive | inactive
3 | COc1cccc(N(C)C(=S)Oc2ccc3c(c2)CCCC3)n1 | inactive | inactive |  | inactive |  |  |  | inactive | inactive | inactive
4 | COc1cc(NS(=O)(=O)c2ccc(N)cc2)nc(OC)n1 | inactive | inactive | inactive | inactive | inactive | inactive | inactive | inactive | inactive | 
5 | CCC(C)(C)c1ccc(CC(C)CN2C[C@@H](C)O[C@@H](C)C2)cc1 (stereo partly drawn) | inactive | inactive | inactive | inactive |  | inactive | inactive | inactive | inactive | inactive
6 | Nc1nc(N)nc(-c2cc(Cl)ccc2Cl)n1 | inactive | inactive | inactive | inactive | inactive | inactive | inactive | inactive | inactive | 
7 | CCc1c2c(nc3ccc(OC(=O)N4CCC(N5CCCCC5)CC4)cc13)-c1cc3c(c(=O)n1C2)COC(=O)[C@]3(O)CC | inactive | inactive | inactive | inactive | inactive | inactive | inactive | inactive | inactive | 
8 | CC[C@H](C)C(=O)O[C@H]1C[C@@H](C)C=C2C=C[C@H](C)[C@H](CC[C@@H]3C[C@@H](O)CC(=O)O3)[C@H]21 | inactive | inactive | inactive | inactive | inactive | inactive | inactive | inactive | inactive | inactive
9 | Cc1ncc([N+](=O)[O-])n1CCO | inactive | inactive | inactive | inactive | inactive | inactive | inactive | inactive | inactive | 
10 | OC(Cn1cncn1)(Cn1cncn1)c1ccc(F)cc1F | inactive | inactive | inactive |  | inactive | inactive | inactive | inactive | inactive | inactive
11 | CC1=CC(=O)c2ccccc2C1=O | inactive | inactive | inactive | inactive |  | inactive | inactive | inactive | inactive | inactive
12 | CC(=O)Oc1ccccc1C(=O)Nc1ncc([N+](=O)[O-])s1 | inactive | inactive | inactive | inactive | 12.6 µM (active) | inactive | inactive | inactive | inactive | inactive
13 | S=P(N1CC1)(N1CC1)N1CC1 | inactive | inactive | inactive | inactive | inactive | inactive | inactive | inactive | inactive | inactive
14 | NCCCC(O)(P(=O)(O)O)P(=O)(O)O | inactive | inactive | inactive | inactive | inactive | inactive | inactive | inactive | inactive | 
15 | CNC1CCCN(c2c(F)cc3c(=O)c(C(=O)O)cn(C4CC4)c3c2OC)C1 (stereo not drawn) | inactive | inactive | inactive | inactive | inactive | inactive | inactive | inactive | inactive | 
16 | CC(C)NCC(O)c1ccc(NS(C)(=O)=O)cc1 (stereo not drawn) | inactive | inactive | inactive | inactive | inactive | inactive | inactive | inactive | inactive | inactive
17 | COc1ccc2cc3[n+](cc2c1OC)CCc1cc2c(cc1-3)OCO2 | 0.757 µM (active) | 0.891 µM (active) | 1.35 µM (active) | 0.953 µM (active) | 0.562 µM (active) | 1.51 µM (active) | 1.35 µM (active) | 0.757 µM (active) | 1.07 µM (active) | 
18 | COc1cnc(NS(=O)(=O)c2ccc(N)cc2)nc1 | inactive | inactive | inactive | inactive | inactive | inactive | inactive | inactive | inactive | 
19 | CN(Cc1cc(Br)cc(Br)c1N)C1CCCCC1 | inactive | inactive | inactive | inactive |  | inactive | inactive | inactive | inactive | inactive
20 | Cc1ccnc2c1NC(=O)c1cccnc1N2C1CC1 | inactive | inactive | inactive | inactive | inactive | inactive | inactive | inactive | inactive | inactive
21 | COc1nc(N)nc2c1ncn2[C@@H]1O[C@H](CO)[C@@H](O)[C@@H]1O | inactive | inactive | inactive | inactive | inactive |  |  | inactive | inactive | inactive
22 | CN1CCN(c2c(F)cc3c(=O)c(C(=O)O)cn4c3c2OCN4C)CC1 |  | inactive | inactive | inactive | inactive | inactive | inactive | inactive | inactive | inactive
23 | CCn1cc(C(=O)O)c(=O)c2cc(F)c(N3CCNCC3)cc21 | inactive | inactive |  |  |  |  |  |  | inactive | 
24 | CCCc1nc(C)c2c(=O)[nH]c(-c3cc(S(=O)(=O)N4CCN(CC)CC4)ccc3OCC)nn12 | inactive | inactive | inactive | inactive |  | inactive |  | inactive | inactive | 
25 | CN1CCCC(n2nc(Cc3ccc(Cl)cc3)c3ccccc3c2=O)CC1 (stereo not drawn) | inactive |  | inactive | inactive |  |  |  | inactive | inactive | inactive

Row | Compound | Potency [1] | Potency [2] | Potency [3] | Potency [4] | Potency [5] | Potency [6] | Potency [7] | Potency [8] | Potency [9] | Potency [10]
26 | Cc1noc(NS(=O)(=O)c2ccc(N)cc2)c1C | inactive | inactive |  | inactive | inactive | inactive | inactive | inactive |  | 
27 | CCCCOc1ccc(CC(=O)NO)cc1 | 2.56 µM (active) |  |  |  | 3.98 µM (active) | 3.22 µM (active) |  | 4.55 µM (active) |  | 
28 | NC(=O)c1cccnc1 | inactive | inactive | inactive | inactive | inactive | inactive | inactive | inactive | inactive | 
29 | O=c1oc2c(O)c(O)cc3c(=O)oc4c(O)c(O)cc1c4c23 |  | inactive |  | 0.757 µM (active) | 1 µM (active) |  | 1.51 µM (active) |  |  | 
30 | CNCC[C@H](Oc1cccc2ccccc12)c1cccs1 |  |  |  |  | 12.6 µM (active) | inactive |  | inactive | inactive | inactive
31 | CCOC(=O)c1ccc(C#Cc2ccc3c(c2)C(C)(C)CCS3)nc1 | inactive |  |  | inactive |  |  | inactive |  | inactive | inactive
32 | COc1c(N2CCNC(C)C2)c(F)cc2c(=O)c(C(=O)O)cn(C3CC3)c12 (stereo not drawn) |  | inactive | inactive |  |  |  |  | inactive | inactive | inactive
33 | Cc1oc(=O)oc1CN1CCN(c2cc3c(cc2F)c(=O)c(C(=O)O)c2n3C(C)S2)CC1 (stereo not drawn) |  | 11.2 µM (active) |  |  | 7.94 µM (active) |  |  |  | inactive | inactive
34 | CC(C)(C)C(=O)OCOP(=O)(COCCn1cnc2c(N)ncnc21)OCOC(=O)C(C)(C)C | inactive |  | inactive |  |  | inactive |  | inactive | inactive | inactive
35 | C1CCC(C(CC2CCCCN2)C2CCCCC2)CC1 (stereo not drawn) | inactive |  | 12 µM (active) | 13.5 µM (active) | 3.98 µM (active) | 12 µM (active) | 13.5 µM (active) |  |  | 15.1 µM (active)
36 | CCn1cc(C(=O)O)c(=O)c2cc(F)c(N3CCN(C)CC3)cc21 | inactive |  | inactive | inactive | 7.08 µM (active) |  | inactive |  | inactive | inactive
37 | NC(=O)N1c2ccccc2CC(=O)c2ccccc21 |  | inactive | inactive | inactive | inactive |  | inactive | inactive | inactive | inactive
38 | CCOC(=O)c1ccc(OC(=O)CCCCCN=C(N)N)cc1 | inactive |  | inactive | inactive | inactive | inactive | inactive | inactive | inactive | inactive
39 | N[C@@H](Cc1ccc(O)c(O)c1)C(=O)O | inactive |  | inactive | inactive |  | inactive | inactive | inactive | inactive | inactive
40 | CCOc1cc(N)c(Cl)cc1C(=O)NCC1CN(Cc2ccc(F)cc2)CCO1 (stereo not drawn) | 6.01 µM (active) | 3.16 µM (active) |  | 13.5 µM (active) | 3.98 µM (active) | 12 µM (active) |  | 10.7 µM (active) |  | 
41 | Oc1c(Cl)cc(Cl)c2cccnc12 |  |  |  |  |  |  |  |  | inactive | inactive
42 | CC(N)C12CC3CC(CC(C3)C1)C2 (stereo not drawn) | inactive |  |  | inactive |  |  | 7.57 µM (active) |  | inactive | inactive
43 | COC(=O)Nc1nc2ccc(C(=O)c3ccccc3)cc2[nH]1 | inactive | inactive | inactive |  | inactive |  | inactive |  | inactive | 
44 | CC(C)(Sc1cc(C(C)(C)C)c(O)c(C(C)(C)C)c1)Sc1cc(C(C)(C)C)c(O)c(C(C)(C)C)c1 |  | inactive | inactive | inactive | 3.98 µM (active) | inactive | inactive | inactive |  | inactive
45 | CCn1cc(C(=O)O)c(=O)c2cc(F)c(N3CCNCC3)nc21 | inactive | inactive | inactive |  | inactive |  | inactive | inactive | inactive | 
46 | COc1cc2c(Nc3ccc(Br)cc3F)ncnc2cc1OCC1CCN(C)CC1 |  | 3.98 µM (active) | 2.13 µM (active) | 5.36 µM (active) | 3.98 µM (active) | 3.79 µM (active) |  | 2.39 µM (active) | inactive | inactive
47 | COc1cc([C@@H]2c3cc4c(cc3[C@H](O)[C@H]3COC(=O)[C@H]23)OCO4)cc(OC)c1OC | inactive | 2.51 µM (active) | 9.53 µM (active) | 4.26 µM (active) | 4.47 µM (active) |  | 15.1 µM (active) | 6.75 µM (active) |  | 
48 | CCCCCCNC(=O)n1cc(F)c(=O)[nH]c1=O |  |  |  |  | 7.08 µM (active) | 12 µM (active) |  |  |  | 
49 | CNC(=O)c1cc(Oc2ccc(NC(=O)Nc3ccc(Cl)c(C(F)(F)F)c3)cc2)ccn1 |  |  |  |  |  |  | 9.53 µM (active) |  |  | 
50 | C[C@@H](NCCCc1cccc(C(F)(F)F)c1)c1cccc2ccccc12 | inactive | 11.2 µM (active) |  | 10.7 µM (active) | 11.2 µM (active) | 10.7 µM (active) | 13.5 µM (active) | 13.5 µM (active) |  | 
